# In PubChem BioAssay (NCI):
# About 83,000 compounds went through this panel and 20% of them were active in at least one assay; those are over-represented in the sample as a whole.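 How to read the values: 0–100, growth inhibition (40 = 60% inhibited); 0, no net growth; -100 to 0, cell death (-40 = 40% of starting cells died; -100 = all dead).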 Values without a mark were called inactive. The source made the active and inactive calls. Rule for the calls: active = growth percent below 10; inactive = the rest.
# How the values were obtained:
# Assay in all cases: NCI-60 one-dose screen, 48 h (100 = growth as untreated, 0 = no growth, -100 = all killed)
# Details in all cases: 10 µM unless noted
# HCT-15 colon = system: HCT-15 colon
# HT29 colon = system: HT29 colon
# SNB-75 CNS = system: SNB-75 CNS
# SNB-19 CNS = system: SNB-19 CNS
# U251 CNS = system: U251 CNS
# PC-3 prostate = system: PC-3 prostate
# SK-MEL-5 melanoma = system: SK-MEL-5 melanoma
# UACC-62 melanoma = system: UACC-62 melanoma
# LOX IMVI melanoma = system: LOX IMVI melanoma
# SK-MEL-28 melanoma = system: SK-MEL-28 melanoma
Structure (SMILES),growth (HCT-15 colon),growth (HT29 colon),growth (SNB-75 CNS),growth (SNB-19 CNS) [%],growth (U251 CNS),growth (PC-3 prostate) [%],growth (SK-MEL-5 melanoma),growth (UACC-62 melanoma),growth (LOX IMVI melanoma),growth (SK-MEL-28 melanoma)
COc1ccc2[nH]cc(-c3nonc3-c3c[nH]c4ccc(Br)cc34)c2c1,19.9%,5.38% (active),58.6%,62.9,42.2%,39.8,78.1%,56%,-33.4% (active),84.1%
CCOC(=O)CC[C@H](NC(=O)c1ccc(N(C)Cc2cnc3nc(N)nc(N)c3n2)c2ccccc12)C(=O)OCC,30%,12.5%,76%,33.7,33%,24.3,23.4%,18.5%,17.6%,47.8%
N#Cc1c(-c2ccc(Cl)cc2)nc(NN=Cc2ccc[nH]2)nc1N1CCOCC1,78.9%,66.2%,-13.5% (active),74.2,56.4%,46.6,85.2%,88%,87.8%,90.8%
Nc1ncccc1O,18.7%,26.6%,121%,101,81.4%,133,101%,89.3%,75.2%,106%
Fc1ccc(/C=C/[C@@H]2C[C@@H](F)CCO2)cc1,93.7%,99.9%,99.3%,93.8,111%,43.6,98%,90.9%,96.9%,92.9%
N=C(N)c1ccc(-c2ccc(-c3ccccc3)o2)o1,13%,4.83% (active),32.8%,38.3,10.3%,30.4,30.5%,61.9%,14.3%,69.1%
COc1cc2c(cc1-c1c(C)noc1C)ncc1nc(CN3CCOCC3)n([C@H](C)COC(F)F)c12,23%,12.1%,3.11% (active),45.1,61.3%,32.3,19.8%,17.4%,12.1%,59.3%
C[C@@H]1CN(c2cnc(C(=O)Nc3cc(F)cc4cccnc34)cn2)C[C@H](C)N1,35.7%,35.5%,69%,92.4,76.6%,21.2,102%,94.3%,72.7%,94%
CNC(=O)Nc1ccc(-c2ccc3ncnc(Nc4cccc(Cl)c4)c3c2)cc1,45.9%,29%,54.6%,69.6,54.9%,45.1,56.1%,64.7%,60.8%,58.9%
COc1ccc(Oc2ccc(/C=C/C(=O)c3cc4ccccc4oc3=O)cc2)cc1,80.5%,108%,50.2%,91.7,87%,75.3,92.7%,76.7%,70.7%,98.6%
Oc1c(CN2CCC(N3CCOCC3)CC2)cc(Cc2cc(CN3CCC(N4CCOCC4)CC3)c(O)c3ncccc23)c2cccnc12,24%,30.2%,56.9%,29.3,27.5%,13.1,8.31% (active),-6.33% (active),1.05% (active),45%
O=C(NN1C(=O)CSC1c1cccc([N+](=O)[O-])c1)c1ccc(NC(=O)c2ccccn2)cc1 (stereo not drawn),92.3%,105%,98.9%,97.8,106%,,102%,96%,94.9%,99.3%
CCCCCCCCn1ccc2cc(NC(=O)CN3CCN(c4cc(C)nc(Cl)n4)CC3)ccc21,76.3%,77.3%,82.9%,88.9,89.5%,,59.3%,64.5%,94.2%,90.9%
CCCCn1c(NC(C)=O)c(S(=O)(=O)c2ccccc2)c2nc3ccccc3nc21,101%,124%,89.8%,98.7,103%,,100%,97.8%,101%,122%
O=C1CCC(C(=O)N/N=C/c2cc(F)ccc2F)N1 (stereo not drawn),98.6%,106%,80.7%,98.9,98%,,100%,98.1%,95.1%,108%
Cc1ccc(OCCOCCOCCOc2ccc(C)n(O)c2=S)c(=S)n1O,35.8%,30%,59.2%,33.8,31.1%,34.7,58.3%,,30.5%,48.8%
COc1cc(-c2ccc(-c3ccc(C(=N)N)cc3)s2)cc(OC)c1OC,58.9%,8.4% (active),64.8%,69.1,26.2%,,55.3%,54.7%,27.2%,77.3%
CC1(C)CC[C@]2(CO)CC[C@]3(C)[C@](O)([C@H](O)C[C@@H]4[C@@]5(C)CCCNC(C)(C)[C@@H]5CC[C@]43C)[C@@H]2C1,88.5%,20.6%,88.7%,103,79.6%,,96.8%,103%,87.8%,100%
CC[C@@H](C(=O)[C@@H](C)[C@@H](O)[C@H](C)[C@@H]1O[C@@H]([C@@H](CC)C(=O)ONC(=O)c2ccccc2O)CC[C@@H]1C)C1O[C@]2(C=CC(=O)[C@]3(CC[C@@](C)([C@H]4CC[C@](O)(CC)[C@H](C)O4)O3)O2)[C@H](C)C[C@@H]1C (stereo partly drawn),44.5%,33.9%,64.3%,48.4,32.1%,,11%,63.3%,45.4%,73.3%
c1cc(OCCN2CCCCCC2)ccc1CNc1ccc2nc(CCC3CCCCC3)[nH]c2c1,3.08% (active),8.15% (active),74.2%,79.5,45.2%,,-86.3% (active),,-67.4% (active),-8.14% (active)
O=C1CCCC1[n+]1ccccc1 (stereo not drawn),97.1%,61.4%,86.3%,103,84.4%,,104%,96.5%,99%,84.3%
CC(O)CNC(Cc1ccccc1)c1ccc2c(c1)OCO2 (stereo not drawn),104%,65.5%,90.2%,101,97.3%,,100%,,92.5%,72.3%
CC(O)Cc1c[nH]c(=O)[nH]c1=O (stereo not drawn),97.8%,114%,120%,108,95.9%,,109%,106%,96.5%,122%
CC1=Nc2cnc(Nc3ccc(N4CCCCC4)cc3)nc2Nc2ccccc21,62.6%,62.5%,86.7%,94.9,83.8%,,41.6%,55.2%,75.8%,84.7%
COc1ccc(C/C(C)=C(\c2ccc(O)cc2)c2ccc(OCCN3CCCCC3)cc2)cc1,72.7%,22.5%,77%,97.1,72.6%,,86.1%,,84.4%,90.3%
Cc1nn(C)c2ncnc(N/N=C/c3cccc(O)c3O)c12,28.9%,62.5%,38.6%,19.7,15.7%,,-41.4% (active),,4.98% (active),11.4%
O=c1ccc2ccc(OCCN3CCCCC3)cc2o1,108%,98.9%,105%,104,103%,,107%,94.1%,101%,102%
Cc1nc2ccccc2c(/C=C/c2ccc(F)cc2)c1C(=O)/C=C/c1ccccc1,-4.2% (active),3.31% (active),12.1%,38.2,-7.24% (active),,27.4%,26.1%,-82.5% (active),19.4%
O=C1C(Cl)=C(Nc2ccccc2)C(=O)c2ccccc21,-78.2% (active),-75.1% (active),97.8%,54.2,-41.8% (active),,-85.3% (active),-49.8% (active),-85.5% (active),-91.9% (active)
